# Results filed as inconclusive are left out. Activity calls are given as the source filed them. Calls come from the whole dose curve; as a rule, active = well fitted inhibition curve with a large enough effect; inconclusive = small, poorly fitted or top-dose-only effect; inactive = flat fitted curve, though single readings scatter.
# Target: Microtubule-associated protein tau (Homo sapiens) (UniProt P10636)
# Experiment: Confirmation Concentration-Response Assay for Inhibitors of Tau Fibril Formation, Thioflavin T Binding
# Settings: recombinant tau K18 P301L heparin fibrillization, ThT fluorescence; series mostly up to 100 µM; activity change, negative = inhibition: at the top concentration
# Procedure, shortened: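 Heparin (20 uM final) induced fibrillization of human tau K18 P301L (15 uM unlabeled plus 0.24 uM Alexa 594-labeled, final) in 100 mM sodium acetate pH 7 with compound, 6 hr at 37 C. ThT (30 uM final) added, read after 1 hr (ex 450, em 510 nm).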
# Chain of Microtubule-associated protein tau (Homo sapiens) (P10636 561-689 P618L limits assumed): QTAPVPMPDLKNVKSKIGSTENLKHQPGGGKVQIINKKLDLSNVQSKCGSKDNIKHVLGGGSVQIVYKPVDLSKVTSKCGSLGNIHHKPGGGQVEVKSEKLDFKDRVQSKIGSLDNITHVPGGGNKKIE
SMILES,"activity change, negative = inhibition",Potency
CCOC(=O)c1nn(-c2ccccc2)c(=O)c(C#N)c1C,-7.32% [at 57.1 µM] (inactive),–
O=S(=O)(c1ccc(N=C2NN=C(c3cc(F)ccc3F)CS2)cc1)N1CCOCC1,–,4.47 µM (active)
CN(c1ccccc1)S(=O)(=O)c1nnc(NC(=O)COc2ccccc2)s1,-16.4% (inactive),–
NCCc1ccc(O)c(O)c1,-25.5% (inactive),–
Cn1cc(Cl)c(C(=O)Nc2cccc(Cl)c2Cl)n1,-15.1% (inactive),–
N#Cc1cccc(NC(=O)c2ccc3c(c2)N(Cc2cccc(Cl)c2)C(=O)c2ccccc2S3(=O)=O)c1,-3.7% (inactive),–
O=C(Nc1nnc(S(=O)(=O)Nc2ccccc2)s1)C1CCCCC1,-17.4% (inactive),–
CCN(CC)c1ccc2oc(=O)c(C)nc2c1,–,10 µM (active)
Cc1[nH]c(=O)c(C#N)cc1-c1ccncc1,-4.9% (inactive),–
CC1CCc2c(sc(NC(=O)Cc3ccccc3)c2C(=O)Nc2ccc(Cl)cc2)C1 (stereo not given),-7.58% [at 57.1 µM] (inactive),–
Cc1ccc(NC(=O)N2CCN(c3ccccn3)CC2)cc1,-13.3% (inactive),–
COc1ccc2oc(-c3ccc(NC(=O)c4ccc(N5CCOCC5)c([N+](=O)[O-])c4)cc3)nc2c1,-36.6% (inactive),–
O=S(=O)(c1ccc2nc(-c3ccco3)c(-c3ccco3)nc2c1)N1CCOCC1,–,4.47 µM (active)
COc1ccc(-n2nc(C(=O)O)c3csc(N)c3c2=O)cc1,–,1 µM (active)
COc1ccc2c(c1)c(CC(=O)Nc1ccc(C(C)=O)cc1)c(C)n2C(=O)c1ccc(Cl)cc1,-18.6% (inactive),–
